From ChEMBL document CHEMBL3988442, “University of Dundee, Small-Polar-MMV Screening Library” (2021)
For some of these results: Measured potencies and affinities stand elsewhere.

Assays:
Parameters in all cases: scale not given: direction of the effect not stated beside the values
[1] = molecular target: Protein translocase subunit SecA (Escherichia coli (strain K12)) (UniProt P10408); assay: Assay to Identify E. coli SecA ATPase Inhibitors; assay type: functional; conditions: 30 µM
[2] = molecular target: T1, Ubiquitin-activating enzyme e1, putative (Leishmania donovani (strain BPK282A1)) (UniProt E9BSI1); assay: Leishmania donovani Ubiquitin Activating Enzyme (LdE1); assay type: functional; conditions: 30 µM
T1 sequence (whole entry): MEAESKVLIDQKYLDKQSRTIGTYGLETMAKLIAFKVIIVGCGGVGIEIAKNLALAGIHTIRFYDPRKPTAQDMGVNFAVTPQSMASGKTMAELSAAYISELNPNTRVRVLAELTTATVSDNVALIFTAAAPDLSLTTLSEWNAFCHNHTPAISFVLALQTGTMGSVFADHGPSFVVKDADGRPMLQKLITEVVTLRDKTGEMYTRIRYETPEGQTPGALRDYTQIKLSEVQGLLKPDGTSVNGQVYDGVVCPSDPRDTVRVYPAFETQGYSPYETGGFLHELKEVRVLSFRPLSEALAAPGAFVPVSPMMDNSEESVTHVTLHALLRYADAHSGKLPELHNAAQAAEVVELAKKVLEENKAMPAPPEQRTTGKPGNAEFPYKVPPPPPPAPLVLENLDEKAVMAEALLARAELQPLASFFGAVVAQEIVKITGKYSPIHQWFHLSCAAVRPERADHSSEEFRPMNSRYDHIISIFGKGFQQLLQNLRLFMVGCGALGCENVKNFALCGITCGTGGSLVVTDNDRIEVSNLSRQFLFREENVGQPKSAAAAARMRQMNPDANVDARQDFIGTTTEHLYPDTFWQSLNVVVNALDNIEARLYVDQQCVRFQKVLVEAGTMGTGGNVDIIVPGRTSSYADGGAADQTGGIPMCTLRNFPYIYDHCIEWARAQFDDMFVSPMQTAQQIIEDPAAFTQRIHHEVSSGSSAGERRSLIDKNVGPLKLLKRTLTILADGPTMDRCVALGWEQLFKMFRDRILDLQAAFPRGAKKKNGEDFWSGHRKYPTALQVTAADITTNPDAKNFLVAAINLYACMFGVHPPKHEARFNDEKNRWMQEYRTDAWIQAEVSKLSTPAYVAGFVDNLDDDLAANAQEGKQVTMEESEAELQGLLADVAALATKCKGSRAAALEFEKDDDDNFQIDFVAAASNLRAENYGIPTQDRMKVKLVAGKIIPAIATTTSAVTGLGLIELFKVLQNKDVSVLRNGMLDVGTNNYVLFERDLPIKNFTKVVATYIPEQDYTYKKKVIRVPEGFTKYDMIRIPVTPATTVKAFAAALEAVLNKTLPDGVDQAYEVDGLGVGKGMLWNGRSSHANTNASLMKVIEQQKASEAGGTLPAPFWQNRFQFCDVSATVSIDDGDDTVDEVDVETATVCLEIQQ

[3] = molecular target: AMP-activated protein kinase, AMPK (Homo sapiens) (UniProt P54646+O43741+P54619+Q9UGJ0+Q9Y478+Q13131+Q9UGI9); assay: AMP-dependent Kinase enzyme assay. An in vitro enzyme assay that detects ADP turnover that is directly proportional to AMPK activity. This uses naive AMPK that is activated during the assay with MK-8722; assay type: functional; conditions: 30 µM
[4] = molecular target: Sialic acid-binding Ig-like lectin 9 (Homo sapiens) (UniProt Q9Y336); assay: Hs-Siglec9 ALPHAscreen SOP 20170721; conditions: 10 µM
Sequence of Sialic acid-binding Ig-like lectin 9 (Homo sapiens) (Q9Y336 whole entry): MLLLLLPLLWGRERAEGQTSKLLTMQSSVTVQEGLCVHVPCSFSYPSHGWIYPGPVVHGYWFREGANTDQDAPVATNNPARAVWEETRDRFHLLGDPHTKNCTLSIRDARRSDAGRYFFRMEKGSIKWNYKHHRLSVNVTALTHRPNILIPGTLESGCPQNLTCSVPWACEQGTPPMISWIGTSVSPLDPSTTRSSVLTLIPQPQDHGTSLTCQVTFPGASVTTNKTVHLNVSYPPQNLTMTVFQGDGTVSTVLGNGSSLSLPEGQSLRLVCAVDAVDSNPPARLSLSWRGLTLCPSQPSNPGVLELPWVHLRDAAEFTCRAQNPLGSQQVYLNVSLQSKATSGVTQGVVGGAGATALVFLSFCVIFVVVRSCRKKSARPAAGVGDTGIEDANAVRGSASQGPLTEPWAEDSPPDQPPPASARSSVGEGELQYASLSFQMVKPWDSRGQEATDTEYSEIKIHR

[5] = test system: Trypanosoma cruzi; assay: Trypanosoma cruzi phosphomannomutase and mannose-1-phosphate guanylyltransferase assay; assay type: functional; conditions: 10 µM
[6] = molecular target: T2, Arginase-2, mitochondrial (Homo sapiens) (UniProt P78540); assay: in vitro enzyme assay to detect the production of urea directly proportional to the activity of Arginase II; assay type: functional; conditions: 33.3 µM; also: in the data most compounds retested in dose-response had high values
T2 sequence (whole entry): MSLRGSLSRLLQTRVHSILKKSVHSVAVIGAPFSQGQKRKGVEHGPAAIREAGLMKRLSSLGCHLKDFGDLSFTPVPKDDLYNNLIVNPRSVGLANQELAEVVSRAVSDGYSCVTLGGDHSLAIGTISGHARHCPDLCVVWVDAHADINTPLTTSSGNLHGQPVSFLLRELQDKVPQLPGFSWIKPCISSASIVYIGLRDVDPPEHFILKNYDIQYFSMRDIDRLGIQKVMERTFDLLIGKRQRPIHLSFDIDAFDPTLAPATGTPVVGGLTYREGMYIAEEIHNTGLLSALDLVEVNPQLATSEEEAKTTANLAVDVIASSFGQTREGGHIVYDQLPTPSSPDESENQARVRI

[7] = molecular target: T3, Proteasome subunit beta (Trypanosoma cruzi) (UniProt O96673); assay: Trypanosoma cruzi proteasome chymotrypsin-like activity (TcProtChymo) assay.; also: in the data most compounds retested in dose-response had high values; assay type: functional; conditions: 9.37 µM
T3 sequence (whole entry): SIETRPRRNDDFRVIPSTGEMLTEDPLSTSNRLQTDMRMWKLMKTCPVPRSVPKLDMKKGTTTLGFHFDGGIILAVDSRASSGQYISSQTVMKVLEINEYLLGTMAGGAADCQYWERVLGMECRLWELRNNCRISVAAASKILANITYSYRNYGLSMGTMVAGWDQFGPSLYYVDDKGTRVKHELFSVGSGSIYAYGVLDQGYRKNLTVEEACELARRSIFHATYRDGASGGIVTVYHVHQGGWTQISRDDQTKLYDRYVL

[8] = species on record: Homo sapiens; assay: To identify inhibition of the IFN signalling (Jak-Stat) pathway via expression of an eGFP reporter gene under the control of an IFN-stimulated response element (ISRE) containing MxA promoter.; assay type: functional; conditions: 30 µM
[9] = molecular target: T4, Tyrosyl-tRNA synthetase, putative (Trypanosoma cruzi (strain CL Brener)) (UniProt Q4DSP6); assay: Trypanosoma cruzi tyrosyl tRNA synthetase (TcYRS) _High Tyrosine SOP; assay type: functional; conditions: 30 µM; also: in the data most compounds retested in dose-response had high values
T4 sequence (whole entry): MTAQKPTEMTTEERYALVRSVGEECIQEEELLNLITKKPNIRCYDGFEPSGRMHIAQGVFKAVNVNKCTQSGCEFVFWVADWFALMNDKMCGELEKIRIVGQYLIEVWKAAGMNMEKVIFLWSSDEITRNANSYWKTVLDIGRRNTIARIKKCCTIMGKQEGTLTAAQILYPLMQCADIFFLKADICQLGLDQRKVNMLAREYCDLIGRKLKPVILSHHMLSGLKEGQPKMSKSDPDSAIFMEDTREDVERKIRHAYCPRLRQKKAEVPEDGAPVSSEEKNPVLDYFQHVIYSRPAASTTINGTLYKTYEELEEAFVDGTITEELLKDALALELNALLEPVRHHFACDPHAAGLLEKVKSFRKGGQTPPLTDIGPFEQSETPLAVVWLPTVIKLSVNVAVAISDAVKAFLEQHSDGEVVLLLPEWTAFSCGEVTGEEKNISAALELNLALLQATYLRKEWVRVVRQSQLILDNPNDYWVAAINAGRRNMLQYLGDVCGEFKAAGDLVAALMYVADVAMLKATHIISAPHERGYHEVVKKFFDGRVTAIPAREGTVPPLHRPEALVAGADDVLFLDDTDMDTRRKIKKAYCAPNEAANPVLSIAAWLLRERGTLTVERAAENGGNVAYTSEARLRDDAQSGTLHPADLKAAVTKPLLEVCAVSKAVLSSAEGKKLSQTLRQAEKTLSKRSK

[10] = molecular target: T4, Tyrosyl-tRNA synthetase, putative (Trypanosoma cruzi (strain CL Brener)); assay: Trypanosoma cruzi tyrosyl tRNA synthetase (TcYRS) SOP; assay type: functional; conditions: 30 µM
[11] = molecular target: Chromo domain-containing protein 1 (Saccharomyces cerevisiae (strain ATCC 204508 / S288c) (Baker's yeast)) (UniProt P32657); assay: ScCHD-1 Enzyme Inhibition Assay; assay type: functional; conditions: 30 µM; also: in the data most compounds retested in dose-response had high values
Sequence of Chromo domain-containing protein 1 (Saccharomyces cerevisiae (strain ATCC 204508 / S288c) (Baker's yeast)) (P32657 whole entry, the tested form may be a part): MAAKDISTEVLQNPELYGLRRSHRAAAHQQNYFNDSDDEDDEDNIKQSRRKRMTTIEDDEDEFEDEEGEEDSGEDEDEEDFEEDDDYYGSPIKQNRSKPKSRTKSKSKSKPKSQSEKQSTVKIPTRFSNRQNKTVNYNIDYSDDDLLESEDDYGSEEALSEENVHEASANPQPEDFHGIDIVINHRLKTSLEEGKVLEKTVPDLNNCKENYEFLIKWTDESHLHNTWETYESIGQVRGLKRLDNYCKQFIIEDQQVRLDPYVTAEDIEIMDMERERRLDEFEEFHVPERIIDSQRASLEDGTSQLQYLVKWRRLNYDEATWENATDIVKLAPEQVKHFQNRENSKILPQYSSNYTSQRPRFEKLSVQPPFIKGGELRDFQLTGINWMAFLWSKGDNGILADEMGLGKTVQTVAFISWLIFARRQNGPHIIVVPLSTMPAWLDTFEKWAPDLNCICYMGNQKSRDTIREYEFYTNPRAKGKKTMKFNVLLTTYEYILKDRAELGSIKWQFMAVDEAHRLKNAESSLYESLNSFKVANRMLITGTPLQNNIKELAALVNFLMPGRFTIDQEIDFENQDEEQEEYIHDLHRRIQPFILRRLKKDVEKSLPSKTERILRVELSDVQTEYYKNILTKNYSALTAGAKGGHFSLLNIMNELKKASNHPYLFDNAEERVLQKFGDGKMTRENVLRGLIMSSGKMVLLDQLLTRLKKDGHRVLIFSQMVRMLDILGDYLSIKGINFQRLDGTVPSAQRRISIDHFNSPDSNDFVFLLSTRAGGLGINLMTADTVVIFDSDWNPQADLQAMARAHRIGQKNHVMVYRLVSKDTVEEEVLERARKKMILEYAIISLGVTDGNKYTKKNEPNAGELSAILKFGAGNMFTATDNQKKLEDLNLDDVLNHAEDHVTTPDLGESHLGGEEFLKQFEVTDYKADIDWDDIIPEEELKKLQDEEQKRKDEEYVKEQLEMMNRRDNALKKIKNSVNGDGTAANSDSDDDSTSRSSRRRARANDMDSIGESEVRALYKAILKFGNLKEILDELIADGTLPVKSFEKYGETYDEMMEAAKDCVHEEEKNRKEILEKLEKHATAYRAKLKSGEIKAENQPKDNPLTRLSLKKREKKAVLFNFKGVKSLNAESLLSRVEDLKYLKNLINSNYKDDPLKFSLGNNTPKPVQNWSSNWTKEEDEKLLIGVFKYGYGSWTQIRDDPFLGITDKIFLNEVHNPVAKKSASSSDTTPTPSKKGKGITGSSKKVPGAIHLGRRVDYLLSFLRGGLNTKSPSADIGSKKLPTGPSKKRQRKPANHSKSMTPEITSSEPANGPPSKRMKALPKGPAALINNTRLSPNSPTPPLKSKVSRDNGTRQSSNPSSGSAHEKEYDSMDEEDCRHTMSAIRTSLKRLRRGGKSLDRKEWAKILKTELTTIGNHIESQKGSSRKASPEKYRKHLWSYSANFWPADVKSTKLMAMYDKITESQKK

Sequence of Protein translocase subunit SecA (Escherichia coli (strain K12)) (P10408 whole entry): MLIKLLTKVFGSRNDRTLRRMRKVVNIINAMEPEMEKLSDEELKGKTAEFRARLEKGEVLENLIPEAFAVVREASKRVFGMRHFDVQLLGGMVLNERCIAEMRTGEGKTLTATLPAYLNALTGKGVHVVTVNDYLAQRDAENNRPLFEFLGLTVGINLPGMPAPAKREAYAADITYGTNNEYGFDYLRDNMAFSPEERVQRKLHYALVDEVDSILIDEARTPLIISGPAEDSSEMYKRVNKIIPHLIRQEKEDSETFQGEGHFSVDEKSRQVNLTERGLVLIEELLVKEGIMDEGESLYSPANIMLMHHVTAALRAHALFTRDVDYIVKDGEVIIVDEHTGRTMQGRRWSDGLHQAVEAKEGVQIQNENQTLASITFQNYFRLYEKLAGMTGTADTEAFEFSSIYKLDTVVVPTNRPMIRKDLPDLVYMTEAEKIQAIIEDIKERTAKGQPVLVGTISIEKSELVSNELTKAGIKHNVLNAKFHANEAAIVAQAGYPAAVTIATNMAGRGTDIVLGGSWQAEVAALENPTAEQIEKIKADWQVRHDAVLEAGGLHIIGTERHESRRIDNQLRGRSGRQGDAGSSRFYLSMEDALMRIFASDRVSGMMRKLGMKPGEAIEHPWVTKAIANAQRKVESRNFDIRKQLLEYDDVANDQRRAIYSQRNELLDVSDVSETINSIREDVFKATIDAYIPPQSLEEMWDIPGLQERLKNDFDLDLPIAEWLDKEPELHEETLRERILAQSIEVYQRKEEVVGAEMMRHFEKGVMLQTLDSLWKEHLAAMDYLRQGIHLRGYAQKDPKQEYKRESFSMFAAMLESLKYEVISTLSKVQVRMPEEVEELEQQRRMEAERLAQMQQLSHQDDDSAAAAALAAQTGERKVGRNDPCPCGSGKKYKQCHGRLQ

SMILES | Percent Effect [1] | Percent Effect [2] | Percent Effect [3] | Percent Effect [4] | Percent Effect [5] | Percent Effect [6] | Percent Effect [7] | Percent Effect [8] | Percent Effect [9] | Percent Effect [10] | Percent Effect [11]
COc1cccc(OCCNC(=O)CN2CCN(C)CC2C)c1 (stereo not given) | -4.33% | 13.5% | -5.8% | 15% | 6.59% | -2.77% | 7.54% | 11.6% | 3.96% | 18.3% | -8.99%
O=C(NCc1nnc2n1CCCC2)N1CCc2ccccc2C1 | -3.86% | 11.4% | -3.15% | 2.59% | -4% | 4.09% | 4.63% | 4.93% | 1.04% | 12.7% | -7.99%
CCc1ccc(CN(CCCn2ccnc2)Cc2ccc(C)s2)o1 | -8.95% | 1.35% | 1.91% | 2.18% | -0.79% | -3.94% | 9.36% | 38.5% | 0% | -6.49% | -8.71%
NS(=O)(=O)Cc1ccc(CNC(=O)NCC2CCOC2)cc1 (stereo not given) | -1.97% | 7.79% | 5.79% | -1.36% | 1.86% | 3.58% | 5.09% | -5.41% | 2.86% | 18.8% | -8.13%
N#Cc1ccc(CN2CCN(C(=O)C3CCC3)[C@@H]3CS(=O)(=O)C[C@@H]32)cc1 | -4.22% | 5.2% | 3.66% | 3.04% | -5.61% | -20.7% | 8.98% | 14.4% | 4.3% | 8.64% | -1.71%
COc1ncccc1NC(=O)C1CCS(=O)(=O)C1 (stereo not given) | -5.85% | 20.8% | -1.47% | -3.58% | -5.99% | -1.07% | 3.21% | 19.2% | 3.88% | 12.2% | -9.93%
Cc1noc2nc(C3CCN(CC4=CCCOC4)CC3)cc(C(F)F)c12 | -1.97% | 6.76% | 13.4% | 0.663% | -3.56% | -3.02% | 3.28% | 2.72% | 7.53% | 11.7% | -11.7%
O=C(C1CCC1)N1CCN(C(=O)c2cnccn2)[C@H]2CS(=O)(=O)C[C@H]21 | -0.271% | 13.5% | -3.89% | 16.5% | 7.34% | 0.476% | 9.65% | 3.49% | 4.76% | 17.1% | -3.81%
CN(CCc1ccccc1)C1CCCN(Cc2nccn2C)C1 (stereo not given) | -4.99% | -39% | -1.69% | 5.27% | 8.36% | 0% | 9.48% | -25.8% | 6.45% | 6.17% | -8.68%
Cn1cc(CN2CC3(CCN(C(=O)c4cscn4)C3)C2)cn1 | -1.74% | 19.2% | -7.29% | 10.7% | 3.77% | -3.19% | 9.85% | 4.08% | 10.4% | 16.1% | -10.8%
Cc1nc(N2CCCC2)nc2c1CCN(Cc1ccco1)CC2 | -1.94% | 10.7% | 8.01% | 0.178% | 0% | -45.3% | 20.7% | -2.8% | 3.12% | 12.5% | -9.82%
O=C(NCC1CC1)Nc1cnc2cc(Cl)ccc2c1O | -4.33% | 12.2% | 4.52% | -10.8% | -2.57% | -1.62% | 8.89% | 8.61% | -1.07% | -1.3% | -6.64%
Cc1nn(C)c(Cl)c1C1CCCN1C(=O)c1cc(Cl)c[nH]1 (stereo not given) | -2.13% | 2.7% | 0.443% | 9.97% | -1.79% | 2% | -1.62% | 2.15% | 7.39% | 3.7% | 2.56%
CN1N=C(C(=O)N2CCCC(CCc3c(F)cccc3F)C2)CCC1=O (stereo not given) | -4.37% | 2.7% | 0.625% | 7.41% | 1.74% | 0% | 1.21% | 4.11% | 3.7% | 7.32% | -1.23%
CC(C)NC(=O)c1n[nH]c(-n2cnnc2)n1 | -5.17% | 9.33% | -5.08% | 5.32% | 1.77% | -4.05% | 2.77% | 2.63% | 4.23% | 10.3% | -8.26%
COCCN1C[C@@H](C)[C@@]2(COCCN(C(=O)Cc3ccccc3)C2)C1 | -2.42% | 10.7% | 4.69% | 6.89% | 1.54% | -54.7% | 5.13% | -15.6% | 5.21% | 12.5% | -7.47%
Cc1cnn(CC2CCCN2C(=O)c2cc3ccccc3[nH]c2=O)c1 (stereo not given) | -8.51% | 7.79% | -12.6% | -10% | -5.97% | -1.9% | 8.49% | 15% | 1.91% | 7.06% | -15.3%
O=C(c1ccc[nH]1)N1CCn2cc(CN3CCCC3)nc2C1 | -5.65% | 0% | 7.25% | -0.683% | -3.35% | -0.699% | 9.07% | 8.62% | 1.06% | 3.85% | -0.931%
CC(NC(=O)NCCCn1cccn1)c1ccc2c(c1)NC(=O)CO2 (stereo not given) | -6.96% | 25.3% | -6.75% | -5.5% | 10.1% | -3.42% | 10.2% | 15.4% | 8.37% | 29.1% | -10.1%
CN(C(=O)CCNC(=O)NC1CCCCC1)c1ccccc1 | -3.57% | 21.1% | -2.45% | -10.2% | 3.21% | -1.18% | 14.3% | 8.02% | 3.19% | 13% | -0.404%
